# Reference: PubChem BioAssay AID651863 (Broad Institute, 2012)
# Entries with a potency or affinity are not part of this list. Activity calls are given as the source filed them.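 Rule for the calls: active = compounds whose fitted half-maximal cell-killing dose is at most twice the top tested dose; inconclusive = flat curve with 30 to 70 percent signal loss, or poor fit; inactive = the rest.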
# Assay: kidney cell line viability loss – HEK293T, luminescence plate reader, powder samples, set 4, cytotoxicity control, dose response (AID 651863)
# Conditions: CellTiter-Glo ATP luminescence, 48 h; series mostly up to 26 µM
row,SMILES,outcome
1,O=C(O)CC(=O)N1CCc2ccccc2C1CN1C(=O)c2ccccc2C1=O (stereo not drawn),inactive
2,O=C(NC[C@@H]1c2ccccc2CCN1C(=O)[C@@H]1CCCC[C@@H]1C(=O)O)c1ccc(CN2CCOCC2)cc1,inactive
3,Cc1ccc(S(=O)(=O)NC(=O)[C@@H]2c3ccccc3CCN2C(=O)[C@@H]2CCCC[C@@H]2C(=O)O)cc1,inactive
4,O=C(O)[C@H]1CCCC[C@H]1C(=O)NC(CN1C(=O)c2ccccc2C1=O)c1ccccc1 (stereo partly drawn),inactive
5,O=C(O)Cc1ccccc1C(=O)N1CCc2ccccc2[C@H]1CN1C(=O)c2ccccc2C1=O,inactive
6,C=CC(=O)NC[C@@H]1c2ccccc2CCN1C(=O)[C@@H]1CCCC[C@@H]1C(=O)O,inactive
7,C[C@@H](NC(=O)C1CCCC[C@H]1C(=O)O)c1ccccc1 (mixture of isomers),inactive
8,O=C(NCCc1ccccc1)c1ccccc1C(=O)NC[C@@H]1c2ccccc2CCN1C(=O)C1CCCCC1C(=O)O (stereo partly drawn),inactive
9,COC(=O)[C@@H]1CCCC[C@@H]1C(=O)N1CCc2ccccc2[C@@H]1CN1C(=O)c2ccccc2C1=O,inactive
10,O=S(=O)(Nc1nc(NCC2CCCCC2)nc2ccccc12)c1ccccc1,inactive
11,Cc1cc(C)c(S(=O)(=O)Nc2cc(C(C(=O)OCc3ccccc3)C(=O)OCc3ccccc3)c(O)c3ccccc23)c(C)c1,inactive
12,O=C(NC[C@@H]1c2ccccc2CCN1C(=O)[C@@H]1CCCC[C@@H]1C(=O)O)c1ccccc1CO,inactive
13,O=C(O)[C@H]1CCCC[C@H]1C(=O)N1CCc2ccccc2[C@H]1CNS(=O)(=O)c1ccccc1,inactive
14,O=C(NCCCN1CCOCC1)c1ccccc1C(=O)NC[C@@H]1c2ccccc2CCN1C(=O)C1CCCCC1C(=O)O (stereo partly drawn),inactive
15,O=C1c2ccccc2C(=O)N1C[C@@H]1c2ccccc2CCN1C(=O)OCc1ccccc1,inactive
16,O=C(Cc1ccccc1)NC[C@@H]1c2ccccc2CCN1C(=O)[C@@H]1CCCC[C@@H]1C(=O)O,inactive
17,O=C1c2ccccc2C(=O)N1C[C@H]1NCCc2ccccc21,inactive
18,Cc1ccc(S(=O)(=O)Nc2cc(C(C(=O)OC(C)C)C(=O)C(F)(F)F)c(O)c3ccccc23)c(C)c1 (stereo not drawn),inactive
